From PubChem BioAssay AID602250 (The Scripps Research Institute Molecular Screening Center, 2012)
Out of some 360,000 compounds screened, about 2,200 (0.61%) were called active. Many of the other results were omitted from the sample, so actives are more common in it than they were. A number with no mark means an inactive call.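 The calls were made as follows: active = inhibition above a per-plate cutoff, the plate's mean sample inhibition plus 3 SD (cut at about 24% in these data); inactive = the rest.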

assay: calcium signal blockers in parental CHO-K1 cells – cell-based, Fluo-8 calcium fluorescence, full deck, 1536-well, counter-screen for M1 antagonist project, primary screen (AID 602250); conditions: ATP-induced calcium, Fluo-8 fluorescence, at 3 µM, hits give high values;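 also: 0% = DMSO plus EC80 ATP and 100% = DMSO alone without ATP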

Row | SMILES | inhibition
1 | Cc1ccc(NC(=O)Nc2ccc3oc(C)nc3c2)cc1 | -8.85%
2 | Cc1cc(=O)oc2c(C)c(OCC(=O)NCCN3CCOCC3)ccc12 | -7.03%
3 | CCNC(=S)NNC(=O)Cc1ccccc1 | 32.5% (active)
4 | O=[N+]([O-])c1ccc2c(c1)C(O)n1nc(-c3ccccc3)nc1S2 (stereo not drawn) | -21.9%
5 | N#CCCN(C(=O)Nc1ccc(Cl)c(Cl)c1)C1CCCCC1 | 5.09%
6 | CCc1ccc2oc(=O)cc(CN3CCCCC3C)c2c1 (stereo not drawn) | -11.8%
7 | CCOC(=O)COc1cc(OCC(=O)OCC)c2c(=O)cc(-c3ccccc3)oc2c1 | -13.4%
8 | COc1cc(C(=S)NCc2ccccc2)cc(Br)c1O | -5.75%
9 | COc1ccc(S(=O)(=O)Nc2ccc3oc(C)c(C(C)=O)c3c2)cc1 | 9.32%
10 | CC(=O)N1CCc2c(sc(NC(=O)CCS(=O)(=O)c3ccccc3)c2C#N)C1 | 0.29%
11 | O=C(COC(=O)CCCSc1nc2ccccc2[nH]1)Nc1ccc(Oc2ccccc2)cc1 | 0.31%
12 | COC(=O)c1ccc(C(=O)NC2CC(C)(C)Cc3c2cnn3-c2ccc(F)cc2)nc1 (stereo not drawn) | -7.53%
13 | C=CCNC(=O)/C=C/c1ccc(C(C)C)cc1 | -7.72%
14 | Cc1cccn2c(=O)c(/C=C(\C#N)S(=O)(=O)c3ccc(Cl)cc3)c(N3CCC(C(N)=O)CC3)nc12 | -14.1%
15 | O=C(Cn1nc(C(F)(F)F)c2c1CCC2)NCc1ccc(F)cc1 | 25% (active)
16 | CS(=O)(=O)c1ccccc1C(=O)Nc1ccc2sccc2c1 | -10.2%
17 | CC(C)Oc1ccc(S(=O)(=O)N2CCOCC2)cc1NC(=O)C1CSC2(C)CCC(=O)N12 (stereo not drawn) | 0.94%
18 | Cc1nc(SCC(=O)NC2CCCC2)[nH]c(=O)c1C | -8.77%
19 | O=C(CCn1nnnc1CN1CCOCC1)N1CCC(c2ccccc2Cl)C1 (stereo not drawn) | -9.8%
20 | NS(=O)(=O)c1ccc(NC(=O)COC(=O)CCc2c[nH]c3ccccc23)cc1 | 0.38%
21 | N#CC1(Nc2ccc3c4c(cccc24)CC3)CCCCC1 | 35.7% (active)
22 | COc1ccc(C(=O)COC(=O)Cn2cnc3c2c(=O)n(C)c(=O)n3C)c(OC)c1 | -0.99%
23 | CCOC(=O)C1(C)CCCN(C(=O)c2cccc(Cl)c2)C1 (stereo not drawn) | -16.1%
24 | O=C1C(C=NCC2CCCO2)=C(O)c2ccccc21 (stereo not drawn) | -5.68%

Row | SMILES | inhibition
25 | CC(=O)Nc1ccc(S(=O)(=O)N2CCN(C(=O)c3ccccc3F)CC2)cc1 | 0.99%
26 | CCN(CC(=O)NCc1cccs1)C(=O)/C=C/c1ccc(C)cc1 | -10.9%
27 | Cc1ccccc1-c1nc(C#N)c(NCc2ccco2)o1 | 28.1% (active)
28 | CCOc1ccc(NC(=S)N2CCC(N(C)CC3CCCO3)CC2)cc1 (stereo not drawn) | -7.23%
29 | CCOc1ccccc1NC(=S)NC(=O)CCc1ccccc1 | -6.79%
30 | CCNC(=O)c1cc2c(c(-c3cccc(-c4cncnc4)c3)n1)[C@H](CCO)N(C(C)=O)C2 | -11.6%
31 | COc1ccc(OC)c(S(=O)(=O)N2CCCC(C(=O)NCCc3ccccc3)C2)c1 (stereo not drawn) | -10.1%
32 | CCOC(=O)C1=CC[C@@H](c2ccncc2)N(S(=O)(=O)c2ccc(C)cc2)C1 | 25.1% (active)
33 | CCC(NC(=O)C1CCCC1)c1ccc(C)cc1 (stereo not drawn) | -8.16%
34 | O=C(/C=C(O)/C=C/c1ccc(O)cc1)/C=C/c1ccc(O)cc1 | 31.8% (active)
35 | O=C(NCc1ccccc1)C1c2ccccc2OCC(=O)N1C1CC1 (stereo not drawn) | 0.77%
36 | COc1cc(-c2nnc(NC(=O)CS(=O)(=O)c3ccc(Cl)cc3)o2)cc(OC)c1OC | 12.6%
37 | Cc1ccccc1N(C(=O)Cc1cccs1)C(C(=O)NC1CCCCC1)c1cn(C)nc1C (stereo not drawn) | -4.07%
38 | CCCSc1ncccc1C(=O)O | -2.1%
39 | O=C(NC1(C(F)(F)F)N=C2SCCN2C1=O)c1ccco1 (stereo not drawn) | 23.7% (active)
40 | CCSc1nc(O)c(C(c2cccc(OC)c2)c2c(O)nc(SCC)[nH]c2=O)c(=O)[nH]1 | -3.25%
41 | CCc1c(SCCC(=O)O)nc2ccccc2c1C | -13.8%
42 | CCCCC(=O)NCc1ccc(F)cc1 | -1.22%
43 | O=C(O)CCCCc1nc2ccccc2s1 | 33.5% (active)
44 | CCOc1ccc(C(=O)NCC(=O)N2CCN(c3ccc(C(F)(F)F)cn3)CC2)cc1 | 31.8% (active)
45 | CN1OC[C@@H]2CN(C(=O)c3cccc4ccccc34)[C@H](c3ccc(N4CCCCC4)cc3)C[C@@H]21 | 16.5%
46 | CC1=C2C(=O)OC(c3ccoc3)C2(C)CCC1 (stereo not drawn) | -12.4%
47 | CC(=O)c1ccccc1NC(=O)CC1(CC(=O)O)CCCCC1 | -2.82%
48 | O=S(=O)(Nc1ccccc1)c1ccc(NS(=O)(=O)c2cccs2)cc1 | -3.36%

Row | SMILES | inhibition
49 | O=C(c1ccc(S(=O)(=O)N2CCCC2)cc1)N1CCN(c2ccccc2F)CC1 | -8.35%
50 | O=C(Cc1cccs1)Nc1ccc([N+](=O)[O-])cc1 | 23.9% (active)
51 | CCNC(=S)NCC | -17.7%
52 | CSc1ccccc1NC(=O)c1ccc2c(c1)CCN2S(C)(=O)=O | -14.8%
53 | COc1ccc(NC(=O)/C(C#N)=C\c2cc(OC)c(OCc3ccc(C(=O)O)cc3)cc2Br)cc1 | 24.8% (active)
54 | CC(=O)c1cccc(NC(=S)N2CCN(S(C)(=O)=O)CC2)c1 | -7.23%
55 | Cc1ccnc(SC2CC(=O)N(c3ccccc3)C2=O)n1 (stereo not drawn) | 16.3%
56 | O=C1c2cccc3c([N+](=O)[O-])ccc(c23)C(=O)N1CC1CCCO1 (stereo not drawn) | 24.2% (active)
57 | CC1(C)CC(=O)c2cnc3nc4ccccc4n3c2C1 | -11.2%
58 | CC(C)CN(CC(C)C)CC(O)CN(c1ccccc1)S(=O)(=O)c1ccccc1[N+](=O)[O-] (stereo not drawn) | -22.2%
59 | N#Cc1c(N2CCCCC2)nc(N)c2c(N)nc(SCC(=O)O)cc12 | -8.03%
60 | CCOC(=O)c1cnc(SCC(=O)Nc2cccc(OC)c2)nc1N | 11.2%
61 | Cc1cc(=O)n2nc(N3CCCC(C(=O)N4CCN(C)CC4)C3)sc2n1 (stereo not drawn) | 26.5% (active)
62 | N#Cc1c(NCCO)ccc([N+](=O)[O-])c1NCCO | -7.72%
63 | Cc1cc(=O)n2nc(N3CCCC(C(=O)NCc4cccc(Cl)c4)C3)sc2n1 (stereo not drawn) | -13.5%
64 | CCCCn1nnnc1C(c1cccc(OC)c1OC)N1CCN(C/C=C/c2ccccc2)CC1 (stereo not drawn) | -19.7%
65 | COc1cc(OC)nc(N/N=C(\c2ccccc2)c2ccncc2)n1 | -9.28%
66 | COc1ccccc1Cc1c(-c2ccc(Cl)cc2)nc2c3ccccc3ccn12 | -20.1%
67 | O=C(CNS(=O)(=O)c1ccccc1)NCC(=O)OCc1ccccc1F | -0.17%
68 | CC1(C(=O)NCc2ccc3c(c2)OCO3)CCN1CCc1ccccc1 (stereo not drawn) | -8.04%
69 | Cc1cccn2c(=O)c3cc(C(=O)NCCN4CCOCC4)c(=N)n(Cc4cccnc4)c3nc12 | 6.02%
70 | Fc1ccccc1CNC(=S)Nc1ccc(Cl)cc1 | 7.2%
71 | CC[C@]12c3[nH]c4ccc(OC)cc4c3CCN1C(=O)C(CC(=O)NCCN1CCOCC1)C[C@@H]2C(=O)N1CCN(C(=O)C2CC2)CC1 (stereo partly drawn) | -4.64%
72 | CC(=O)Nc1ccc(N2C(=O)CC(Sc3nccc(C)n3)C2=O)cc1 (stereo not drawn) | 23.8% (active)

Row | SMILES | inhibition
73 | CN1CCc2c(sc3c2c(NCc2ccco2)nc2nnnn23)C1 | -19.9%
74 | Cc1cc(OCC(=O)Nc2c(C)n(C)n(-c3ccccc3)c2=O)ccc1[N+](=O)[O-] | -14.3%
75 | CSc1nsc(SCC(=O)Nc2cc(C(=O)O)ccc2C)n1 | -5.18%
76 | COc1ccc(F)cc1C(=O)C1CCCN(C(=O)CCc2ccccn2)C1 (stereo not drawn) | 4.6%
77 | CC(=O)N1CCCc2cc(S(=O)(=O)N3CCCC(C(=O)N4CCN(c5cccc(Cl)c5)CC4)C3)ccc21 (stereo not drawn) | 30.4% (active)
78 | CC(=O)c1cccc(NC(=O)[C@@H](NC(N)=O)C(C)C)c1 | -2.68%
79 | CCC1(C(=O)c2ccccc2)C(c2cccc([N+](=O)[O-])c2)C1(C(=O)OC)C(=O)OC (stereo not drawn) | -5.15%
80 | O=C(c1ccc(S(=O)(=O)NCc2ccco2)cc1)N1CCN(c2ccccc2)CC1 | -11.5%
81 | CC(C)(C)NC(=O)Cn1nnc(-c2ccccc2Cl)n1 | -23%
82 | O=C(NCCCO)c1cc2c([nH]c3ccccc32)c(-c2ccc(F)cc2)n1 | -6.07%
83 | CCCNC(=O)c1cc2c(c(-c3cccc(-c4ccc(C#N)cc4)c3)n1)[C@@H](CCO)N(C(=O)CC)C2 | 25.5% (active)
84 | Nc1c(C(=O)c2cccs2)sc2nsc(SCCN3CCCCC3)c12 | 47% (active)
85 | O=C(Nc1ccc(-n2cccn2)cc1)C1CCN(Cc2ccsc2)CC1 | 9.41%
86 | COc1ccc(C2(CNC(=O)Cc3ccc(OC)c(OC)c3)CCCC2)cc1 | 0.54%
87 | Cc1ccc(S(=O)(=O)c2ccc(Cl)cc2)cc1S(=O)(=O)NC(C(=O)O)C(C)C (stereo not drawn) | -0.98%
88 | CCn1c(=O)c(=O)[nH]c2c(=O)oc3ccc(S(=O)(=O)Nc4ccc(OC)cc4)cc3c21 | -7.54%
89 | CCCc1ccc(-c2c(C)sc(NC(=O)c3ccnn3C)c2C#N)cc1 | 29.1% (active)
90 | CCSc1nc2c(c(=O)[nH]1)C(c1cccnc1)C(C(=O)OC(C)C)=C(C)N2 (stereo not drawn) | 25.5% (active)
91 | O=C(COC(=O)C1(c2ccc(F)cc2)CCCC1)N1CCNC1=O | -20.1%
92 | Nc1c(N(Cc2ccco2)C(=O)c2cccc(F)c2)c(=O)[nH]c(=O)n1Cc1ccccc1 | 0.73%
93 | Cc1cc(NC(=O)Nc2c[nH]c(=O)[nH]c2=O)ccc1Br | -4.71%
